Molecules are shown by their SMILES. Unmarked numbers belong to inactive results. The source made the active and inactive calls.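 How the source made its calls: active means differentiation response of at least 50%, scaled between solvent and reference control, from cells with both markers; inactive means the rest.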

The assay in a line: promoters of myeloid differentiation in arrested cells, primary screen, cell-based, GFP/MAC1 double positive, flow cytometry, validation set (AID 588685).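 Further: compound exposure lasts four days before antibody staining and flow analysis; 0% = DMSO wells and 100% = 5 µM fulvestrant positive control.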 The settings on record: ER-HoxA9 marrow cells, active compounds read high, normalized: vehicle 0, fulvestrant 100.
For `CCCCCCCC(=O)OCC(O)CO` (stereo not drawn), the differentiation response was 2.2%.
In the case of `S=C(c1ccc2c(c1)OCO2)N1CCCCC1`, the differentiation response was -10.4%.
`COc1cc2cc(C)nc(Cc3cccc4ccccc34)c2cc1OC`: the differentiation response is 4.21%.
For `CCn1cc(C(=O)O)c(=O)c2ccc(C)nc21`, the differentiation response is -4.57%.
As to `c1coc(-c2nnc3n2C2(CCCC2)Cc2ccccc2-3)c1`, the differentiation response is 3.28%.
The same measure for `COc1ccc(Cc2noc(CN(C)CCN3CCc4ccccc4C3)n2)cc1OC`: 5.13%; for `CC1(C)c2ccccc2N2CC(=O)NC21/C=C/c1ccco1` (stereo not drawn): -3.11%; for `CC12CC(c3ccccc3O1)C(C(=O)N1CCOCC1)C(=O)N2` (stereo not drawn): -1.88%.
`O=C1CC(c2ccc(OCCCCCOc3ccc(C4CC(=O)NC4=O)cc3)cc2)C(=O)N1` (stereo not drawn): the differentiation response is 24.7%.
Take `O=c1[nH]c(=O)n(C2CCCO2)cc1F` (stereo not drawn): the differentiation response is 35.2%.
With `NC(N)=NC(=O)Cc1c(Cl)cccc1Cl`, the differentiation response was -2.69%.
Regarding `CCOC(=O)Cn1c(C)cc(=O)c2ccccc21`, the differentiation response was 114% (active).
For the compound `Cc1ccc(C(=O)Nc2ccccc2C(=O)NC(C(=O)O)C(C)C)cc1` (stereo not drawn), the differentiation response was -13.6%.
On to `Cc1cc(O)c2/c(=N\N)c(-c3csc(C)n3)coc2c1`, for which the differentiation response is -0.18%.
Turning to `O=C(CN1C(=O)/C(=C/c2cccc(Br)c2)SC1=S)Nc1cccnc1`, the differentiation response is 2.74%.
For the compound `COc1ccc2[nH]c(CN3CCN(CC(C)C)C(CCO)C3)c(C)c2c1` (stereo not drawn), the differentiation response was -4%.
With `CC[N+](C)(C)c1cccc(O)c1`, the differentiation response is 7.09%.
Take `COc1cccc2c(=O)c(C/C=C(/C)Cl)c(C)[nH]c12`: the differentiation response was -16.8%.

The values above are taken from PubChem BioAssay.
